Several values for one entry are separate records, joined by “and”; a condition that tells them apart may be missing. Identical values can stand only once. Hit rate of the full screen: of about 5,500 compounds, about 2,000 (36%) were called active. Another 18% or so got no clear call; they are omitted. No stated cut-off is given here; in the data, active means normalized growth mostly below about 0.91 (no sharp cut-off); inconclusive means no clear call, values can overlap the other calls; inactive means mostly above about 0.92. The list shows a part of the results.
Assay: chemical genetic growth profiling, strain panel (AID 1159580);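 further: tested at 20 µM; growth read once vehicle control cultures reached saturation at 30 °C; 1 = growth at the plate median or of vehicle wells; lower values mean less growth of the strain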
Details: S. cerevisiae deletion strains, growth OD

Measured: normalized growth

C=CCc1cc(OC)c2c(c1OC)OCO2
inactive: locus YAL013W, strain DEP1, hits give low values 0.971 | locus YAL021C, strain ccr4, hits give low values 1 | locus YAL026C, strain drs2, hits give low values 0.955 | locus YAL030W, strain snc1, hits give low values 0.95 | locus YBL061C, strain skt5, hits give low values 0.926 | locus YBR009C, strain hhf1, hits give low values 0.938 | locus YBR021W, strain FUR4, hits give low values 0.934 | locus YBR229C, strain ROT2, hits give low values 0.996 | locus YBR231C, strain swc5, hits give low values 0.982 | locus YBR279W, strain paf1, hits give low values 0.966 | locus YCL011C, strain gbp2, hits give low values 0.937 | locus YCL016C, strain dcc1, hits give low values 0.937 | locus YCL029C, strain bik1, hits give low values 0.945 | locus YCL061C, strain MRC1, hits give low values 0.944 | locus YCL069W, strain vba3, hits give low values 0.969 | locus YCR088W, strain abp1, hits give low values 0.954 | locus YDL005C, strain med2, hits give low values 0.992 | locus YDL035C, strain GPR1, hits give low values 0.968 | locus YDL074C, strain BRE1, hits give low values 0.91 | locus YDL101C, strain DUN1, hits give low values 0.995 | locus YDL134C, strain PPH21, hits give low values 0.982 | locus YDL185W, strain tfp1, hits give low values 0.968 | locus YDL192W, strain arf1, hits give low values 0.956 | locus YDR001C, strain nth1, hits give low values 0.93 | locus YDR069C, strain doa4, hits give low values 1.06 | locus YDR137W, strain rgp1, hits give low values 0.955 | locus YDR150W, strain NUM1, hits give low values 0.979 | locus YDR162C, strain NBP2, hits give low values 0.951 | locus YDR297W, strain sur2, hits give low values 0.94 | locus YDR318W, strain mcm21, hits give low values 0.947 | locus YDR334W, strain swr1, hits give low values 1.02 | locus YDR335W, strain msn5, hits give low values 0.982 | locus YDR388W, hits give low values 0.947 | locus YDR502C, strain sam2, hits give low values 0.929 | locus YEL003W, strain gim4, hits give low values 0.955 | locus YEL037C, strain rad23, hits give low values 0.987 | locus YEL061C, strain CIN8 (second series), hits give low values 0.946 | locus YEL061C, strain CIN8, hits give low values 0.966 | locus YER015W, strain faa2, hits give low values 0.955 | locus YER016W, strain bim1, hits give low values 0.938 | locus YER110C, hits give low values 0.929 | locus YER155C, strain BEM2, hits give low values 0.96 | locus YER167W, strain BCK2, hits give low values 0.938 | locus YFR010W, strain ubp6, hits give low values 1.06 | locus YGL078C, strain dbp3, hits give low values 0.959 | locus YGL086W, strain mad1, hits give low values 0.962 | locus YGL173C, strain kem1, hits give low values 0.909 | locus YGL248W, strain PDE1, hits give low values 0.983 | locus YGL253W, strain hxk2, hits give low values 0.945 | locus YGR078C, strain PAC10, hits give low values 0.903 | locus YGR135W, strain pre9, hits give low values 0.948 | locus YGR229C, strain SMI1, hits give low values 0.932 | locus YGR252W, strain gcn5, hits give low values 0.969 | locus YHR027C, strain rpn1, hits give low values 0.947 | locus YHR030C, strain SLT2, hits give low values 0.963 and 0.999 | locus YHR079C, strain IRE1 (second series), hits give low values 0.932 | locus YHR079C, strain IRE1, hits give low values 0.995 | locus YHR094C, strain hxt1, hits give low values 0.935 | locus YHR129C, strain ARP1, hits give low values 0.955 | locus YHR200W, strain rpn10, hits give low values 0.969 | locus YIL066C, strain RNR3, hits give low values 0.979 | locus YIL073C, strain SPO22, hits give low values 1.07 | locus YIL125W, strain kgd1, hits give low values 0.934 | locus YIR030C, strain dcg1, hits give low values 0.933 | locus YJL092W, strain hpr5, hits give low values 0.922 | locus YJL095W, strain BCK1, hits give low values 0.868 and 0.994 | locus YJL115W, strain asf1, hits give low values 0.978 | locus YJL129C, strain trk1, hits give low values 0.942 | locus YJL134W, strain LCB3, hits give low values 0.973 | locus YJL154C, strain vps35, hits give low values 0.989 | locus YJL164C, strain tpk1, hits give low values 0.939 | locus YJL166W, strain qcr8, hits give low values 0.934 | locus YJL168C, strain set2, hits give low values 0.94 | locus YJL187C, strain SWE1 (second series), hits give low values 0.985 | locus YJL187C, strain SWE1, hits give low values 0.945 | locus YJR043C, strain POL32, hits give low values 1.05 | locus YJR066W, strain TOR1, hits give low values 0.95
active: locus YBR023C, strain chs3, hits give low values 0.902 | locus YBR171W, strain sec66, hits give low values 0.874 | locus YDL040C, strain nat1, hits give low values 0.924 | locus YDR101C, strain arx1, hits give low values 0.908 | locus YDR159W, strain sac3, hits give low values 0.797 | locus YDR195W, strain ref2 1.22 [resistant] | locus YDR392W, strain spt3, hits give low values 0.378 | locus YER111C, strain swi4, hits give low values 0.898 | locus YER155C, strain BEM2 (second series), hits give low values 0.462 | locus YGL167C, strain pmr1, hits give low values 0.908 | locus YGL227W, strain vid30, hits give low values 0.882 | locus YGL240W, strain doc1, hits give low values 0.839 | locus YHR013C, strain ard1, hits give low values 1.32 [resistant] | locus YHR142W, strain chs7, hits give low values 0.723 | locus YJL095W, strain BCK1 (second series), hits give low values 0.879

Reference: PubChem BioAssay AID1159580 (chemical genetic matrix, 2015)
